Reference: PubChem BioAssay AID595 (National Center for Advancing Translational Sciences (NCATS), 2007)
The campaign covered roughly 71,000 compounds. About 310 (0.44%) were called active. Another 5% or so got no clear call; they are omitted. This excerpt belongs to a sample that is enriched for actives. Values without a mark were called inactive. Calls follow the shape of the dose curve; as a rule, active = well fitted curve in either direction with a large enough effect; inconclusive = small, poorly fitted or top-dose-only effect, or another doubt; inactive = flat fitted curve, though single readings scatter.

The compounds below were run on Hsp90 C-terminal peptide / TPR2A (Hop) interaction, human (assay: qHTS Assay for Disrupters of an Hsp90 Co-Chaperone Interaction). Conditions: AlphaScreen TPR2A-His6 binding biotin-Hsp90 C-terminal peptide; series mostly up to 57 µM; activity change, negative = inhibition: at the top concentration.
Text: NIH Chemical Genomics Center [NCGC]
NIH Molecular Libraries Screening Centers Network [MLSCN]
Hsp90 (heat shock protein 90) is the essential molecular chaperone and it accounts for 1-2% of all cytosolic proteins and is critical for the activity of diverse cellular proteins that are involved in a variety of cellular processes, including development, cell cycle, and steroid hormone signaling. Its client proteins include signaling kinases such as IGF1R, Akt, v-Src, Raf-1; regulators of cell survival such as Bcr-Abl; and transcription factors such as mutated p53, estrogen and progesterone receptors. Hsp90 has emerged as an important target for cancer treatment due to its essential role in maintaining transformation and regulating the function of oncogenic signaling proteins.
The in vivo function of Hsp90 is regulated by the binding and hydrolysis of ATP at its N-terminal. Geldanamycin binds to ATP site and inhibit Hsp90 function. Geldanamycin and its analogues are under clinical trials in cancer patients.
This domain contains the binding site for tetratricopeptide repeat (TPR) domains on HOP (Hsp Organizing Protein). TPR is a structural motif used by a significant number of cochaperones by which the in vivo function of Hsp90 is regulated. TPR2A on HOP binds specifically to MEEVD motif of the C-terminal of Hsp90.
A homogeneous AlphaScreen is developed to assess the interaction between TPR2A and MEEVD motif of the C-terminal of Hsp90 by using the isolated TPR2A domain and a synthesized 20mer Hsp90 C terminal peptide. AlphaScreen is two bead-based proximity-dependent chemical energy transfer luminescent assay platform. TPR2A-His-6 and biotinylated Hsp90 C terminal peptide will bring streptavidin donor beads and nickel chelate acceptor beads to a proximity range (less than 200 nm), and subsequently lead a chemical luminescent reaction upon exciting donor beads with 680 nm laser. Inhibition of TPR2A and MEEVD motif interaction by small molecules could attenuate or abolish this chemical luminescent reaction.
Counter screening: Biotinylated-His-6 (PerkinElmer) can be utilized as a counter screen, as it serves as a linker to bring streptavidin beads and nickel chelate beads together. The counter screen can exclude alpha screen platform false positives due to small molecules being metal chelators, biotin analogues and imidazole analogues, or due to interfering with oxygen release from donor beads. Such an assay should be utilized to qualify any activity observed in this screen.
NCGC Assay Protocol Summary:
The assay was performed on 1536-well white plate (untreated solid bottom). Liquids were dispensed by 1536-well plate washer (Kalypsys, San Diego, CA). Plates were read on EnVision (PerkinElmer, Boston, MA).TPR2A-His6 was produced using a bacteria expression system and purified using a well developed method (Ghosh et al., 2000). Hsp90 C terminal 20-mer peptide with or without an N-terminal biotin group are synthesized using automated solid phase synthesis by the Yale Keck facility. The composition of assay buffer was (in mM) 25 HEPES, 100 KCl, 2 MgCl2 and 2 DTT; 0.1% BSA and 0.01% Tween-20. TPR2A-His6 binding to biotin-Hsp90 will bring streptavidin donor beads and nickel chelate acceptor beads (PerkinElmer) together and can be measured by Alpha reading by EnVision (PerkinElmer). Free Hsp90 blocks biotin-Hsp90 binding to TPR2 and serves as a positive control in the current asssay.
The assay was performed at room temperature. All compounds were screened as titrations from […] to 46 uM final concentration. The assay was performed in 1536-well format plates (untreated white solid bottom, Corning Inc.) as follows:
Sequence,Parameter,Value,Description
1,Reagent,3 uL TPR2A-His6,Final concentration was 5nM
2,Compound,23 nL,Final titration was from 0.7 nM to 46 uM
3,Time,15 minutes,Room temperature
4,Reagent,1 uL biotin-Hsp90,With and without free Hsp90. Final concentration was 10 nM for biotin-Hsp90 and 10uM for free Hsp90.
5,Time,1 hour,Room temperature
[…]
% is scaled to controls: 0 for no effect and ±100 for the full control effect; potency is read from the fitted curve at half-maximal effect.

| SMILES | activity change, negative = inhibition | Potency |
| --- | --- | --- |
| CO[C@@H]1/C=C\O[C@]2(C)Oc3c(C)c(O)c4c(O)c(c(CN(C)C)c(O)c4c3C2=O)NC(=O)/C(C)=C\C=C[C@@H](C)[C@@H](O)[C@H](C)[C@@H](O)[C@H](C)[C@H](OC(C)=O)[C@@H]1C | -3.79% [at 11 µM] |  |
| Cc1cc(=O)[nH]c(SCC(=O)N2c3ccccc3CC2C)n1 (centres undefined) | 3.13% |  |
| COC(=O)[C@@]1(Cc2ccccc2)[C@H]2c3cc(C(=O)N(C)C)n(CCSCCO)c3C[C@H]2CN1C(=O)c1ccccc1 | -2.28% |  |
| COCCNc1cc(-c2c(C)noc2C)ncn1 | -2.68% |  |
| COc1cccc(Cn2c(=O)c(-c3ccccc3)nc3cnc(OC)nc32)c1 | -0.069% |  |
| O=c1[nH]c(=O)n([C@H]2C[C@H](O)[C@H](CO)O2)cc1Br | -2.56% |  |
| NS(=O)(=O)c1ccc(NS(=O)(=O)/C=C/c2ccccc2)cc1 | 0.079% |  |
| Clc1ccc(Cc2nnc(-c3cccs3)o2)cc1 | 12.2% |  |
| c1ccc(Oc2ccccc2)cc1 | -0.703% |  |
| CCCCC[C@H](O)CCCC(=O)O | -7.89% |  |
| O=C(c1ccco1)N1CCC2(CC1)CN(c1ncccn1)C2 | -0.544% |  |
| CS(=O)(=O)N1CCC2(CC1)CN(Cc1cc(C(F)(F)F)cc(C(F)(F)F)c1)C2 | 0.858% |  |
| CN(C)CCCn1c2ccccc2c2cnccc21 | -5.16% [at 11 µM] |  |
| Cc1cc(Cl)ccc1OCC(=O)Oc1c(Cl)c(Cl)c(Cl)c(Cl)c1Cl | 0.356% [at 11 µM] |  |
| CC[C@@H]1Cc2cc(O)ccc2C2=C1c1ccc(O)cc1C[C@H]2CC | -24.7% |  |
| O=C(O)CCCCC(=O)O | -1.35% |  |
| CCCS(=O)(=O)N1CCC(C(=O)NCCCN(C)Cc2ccccc2)CC1 | 2.07% |  |
| N[C@H](C(=O)O)c1ccc(C(=O)O)c(O)c1 | -1.81% |  |
| CCC(C)(NC(=O)c1ccccn1)C(=O)NC1CCCCC1 (centres undefined) | -3.12% |  |
| CCCCC/C=C/C=C/C=O | 0.076% |  |
| COC(=O)C1(C)C=CCN1C(=O)c1ccccc1 (centres undefined) | -3.13% |  |
| COc1ccccc1CNc1ncncc1-c1cccc(NS(C)(=O)=O)c1 | 5.26% |  |

| SMILES | activity change, negative = inhibition | Potency |
| --- | --- | --- |
| CCOC(=O)N1CCN(Cc2nc3c(c(=O)n(C)c(=O)n3C)n2Cc2ccccc2)CC1 | -0.895% |  |
| CC1(CCC(=O)OC2CCCCC2)OCCO1 | -2.62% [at 11 µM] |  |
| COc1ccccc1-c1nc(NCc2cccs2)c2ccccc2n1 | inactive |  |
| Cn1cccc1C(=O)N1CCC[C@@]2(CCN(Cc3nccs3)C2)C1 | -5.4% |  |
| CN(C)c1ccc(-c2nc(NCCN3CCOCC3)c3ccccc3n2)cc1 | -7.7% |  |
| CC(C)Cn1c(CN(Cc2ccccc2)Cc2ccccc2)nc2c1c(=O)n(C)c(=O)n2C | 2.13% |  |
| Brc1cc(Br)c(Oc2cc(Br)c(Br)cc2Br)cc1Br | 12.2% |  |
| C#CCN1CC(C)/C(=N/O)CC1C (centres undefined) | 0.89% |  |
| Cc1ccc(CNC(=O)C2CC(=O)N(C3CCCCCCC3)C2)cc1 (centres undefined) | 0.056% |  |
| O=C(O)[C@@H](O)Cc1ccccn1 | -2.31% [at 11 µM] |  |
| CC1=C(C(=O)Nc2ccc(Cl)cc2)C(c2ccco2)NC(=O)N1 (centres undefined) | -8.22% |  |
| N#Cc1ccccc1-c1ccc2ncnc(NCc3cccnc3)c2c1 | inactive |  |
| Clc1ccc(C(c2ccc(Cl)cc2)n2cc[n+](C[C@@H](OCc3ccc(Cl)cc3Cl)c3ccc(Cl)cc3Cl)c2)cc1 | -23.7% |  |
| CCOC(=O)N1CCN(C(=O)c2cc3c(ccc4ccccc43)oc2=O)CC1 | -0.382% |  |
| Cc1nc2cnc(N3CCNCC3)nc2n(CCc2ccccc2)c1=O | -7.4% |  |
| O=C(Cl)c1ccc([N+](=O)[O-])cc1 | 0.785% |  |
| Oc1ccc(O)c2c(O)cccc12 | -23.2% |  |
| CCC[C@H]1C(=O)N2C(N(C)C)=Nc3ccc(C)cc3N2C1=O | -4.06% [at 26 µM] |  |
| CS(=O)(=O)Nc1cccc(-c2cncnc2Nc2ccccc2)c1 | -4.22% |  |
| CC[C@H](c1ccccc1)c1cc(C(C)(C)C)cc(C(C)(C)C)c1O | 5.54% [at 11 µM] |  |
| c1ccc2c(c1)-c1ccccc1C2N1CC2CCC(CC2)C1 | 2.37% [at 11 µM] |  |
| COC(=O)c1c(NC(=O)CSc2nc3c(c(=O)n(C)c(=O)n3C)n2C(C)C)sc(C)c1C | -2.6% |  |

| SMILES | activity change, negative = inhibition | Potency |
| --- | --- | --- |
| C[C@@H]1O[C@@H](O[C@@H]2[C@@H](O)[C@H](OCCc3ccc(O)c(O)c3)O[C@H](CO[C@@H]3O[C@H](CO)[C@@H](O)[C@H](O)[C@H]3O)[C@H]2OC(=O)/C=C/c2ccc(O)c(O)c2)[C@H](O)[C@H](O)[C@H]1O | -0.838% |  |
| Cc1c(O)c(Br)c(C)c(O)c1Br (tested in a mixture with another compound) | -3.86% [at 11 µM] |  |
| OC(CCl)CCl | -5.37% |  |
| CC(NC(=O)c1ccco1)C(=O)Nc1nc(-c2ccccn2)cs1 (centres undefined) |  | 10 µM (active) |
| Cc1noc(C)c1-c1cc(NCc2cccnc2)ncn1 | -0.41% |  |
| O=C(NCC12CC3CC(C1)CC(CNC(=O)N1CCCC1)(C3)C2)N1CCCC1 | -1.73% |  |
| C(=C\c1ccccc1)/CSc1nnc(-c2cccnc2)n1Cc1ccco1 | -3.91% |  |
| CC/C=C/C/C=C/C/C=C/CCCCCCCC(=O)OCC | 1.86% |  |
| C=CC(=C)CCC=C(C)C | -2.65% |  |
| COc1ccc(C(=O)N2CCC3(CC2)CCN(c2ccccn2)CC3)cc1 | 2.71% |  |
| CCN(CC)S(=O)(=O)N1CCC(C(=O)NC(C)CCc2ccccc2)CC1 (centres undefined) | -1.59% |  |
| COc1ccc(CN2C(=O)CN=C2Nc2ccc(C)cc2C)cc1 | -1.44% |  |
| CCOC(=O)c1c(NC(=O)CSc2nnc(Cc3csc(N)n3)n2C)sc(C)c1C |  | 25.1 µM (active) |
| Nc1ccc2c3c(cccc13)C(=O)NC2=O | -3.62% |  |
| CN1CCN(S(=O)(=O)c2ccc3[nH]cc(C(=O)O)c(=O)c3c2)CC1 | -0.632% |  |
| COC(=O)[C@@H]1[C@H]2C[C@H]3c4[nH]c5cc(OC)ccc5c4CCN3C[C@@H]2C[C@@H](OC(=O)c2cc(OC)c(OC)c(OC)c2)[C@@H]1OC | -28.3% |  |
| O=C1c2ccccc2C(=O)C1c1ccccc1 | -2.02% [at 26 µM] |  |
| NC1(C(=O)OCc2ccccc2)CCCC1 | -2.78% [at 11 µM] |  |
| CCCCNc1nc(C)nc2c1nc(-c1ccccc1)n2CCCCN(CC)CC | -3.31% |  |
| O=c1c(-c2ccc(F)cc2)nc2cncnc2n1-c1ccccc1 | -0.766% |  |
